Assay results taken from the supplement of paper PMC11732987, “Enantioselective OTUD7B fragment discovery through chemoproteomics screening and high-throughput optimisation” (Communications Chemistry, 2025).

Assays:
Assay in all cases: log2 ratio of Biotin-Ahx-Ub-VS probe labelling (fragment/DMSO); higher = less target engagement (more negative = stronger competition), active = hit call of the paper (q ≤ 0.05, log2 ratio ≤ -1)
Conditions in all cases: compound concentration: 200 uM; treatment time: 3 h
OTUD6B = molecular target: T1, OTUD6B (UniProt Q8N6M0)
T1 sequence (whole entry): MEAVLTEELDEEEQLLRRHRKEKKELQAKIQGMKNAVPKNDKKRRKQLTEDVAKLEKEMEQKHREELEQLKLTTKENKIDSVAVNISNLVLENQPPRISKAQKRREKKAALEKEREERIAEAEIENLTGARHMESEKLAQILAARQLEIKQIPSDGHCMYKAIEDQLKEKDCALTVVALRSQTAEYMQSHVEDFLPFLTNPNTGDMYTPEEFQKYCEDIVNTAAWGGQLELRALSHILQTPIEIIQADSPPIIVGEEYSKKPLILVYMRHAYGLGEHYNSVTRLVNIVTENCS
In short: (§1)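 Fragment (200 µM) or vehicle was incubated for 3 h with triplicate HEK293T lysate samples of 495 µg, which were then treated with Biotin-Ahx-Ub-VS at 0.5 µM final for 1 h. Labelled DUBs were enriched on NeutrAvidin, digested with LysC and trypsin, and analysed by diaPASEF LC-MS/MS. Values are average log2 fragment/vehicle ratios from an unpaired t-test on global-median-normalised Spectronaut label-free quantities, using proteins with ≥2 unique peptides.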

OTUD7B = molecular target: T2, OTUD7B (UniProt Q6GQQ9)
T2 sequence (whole entry): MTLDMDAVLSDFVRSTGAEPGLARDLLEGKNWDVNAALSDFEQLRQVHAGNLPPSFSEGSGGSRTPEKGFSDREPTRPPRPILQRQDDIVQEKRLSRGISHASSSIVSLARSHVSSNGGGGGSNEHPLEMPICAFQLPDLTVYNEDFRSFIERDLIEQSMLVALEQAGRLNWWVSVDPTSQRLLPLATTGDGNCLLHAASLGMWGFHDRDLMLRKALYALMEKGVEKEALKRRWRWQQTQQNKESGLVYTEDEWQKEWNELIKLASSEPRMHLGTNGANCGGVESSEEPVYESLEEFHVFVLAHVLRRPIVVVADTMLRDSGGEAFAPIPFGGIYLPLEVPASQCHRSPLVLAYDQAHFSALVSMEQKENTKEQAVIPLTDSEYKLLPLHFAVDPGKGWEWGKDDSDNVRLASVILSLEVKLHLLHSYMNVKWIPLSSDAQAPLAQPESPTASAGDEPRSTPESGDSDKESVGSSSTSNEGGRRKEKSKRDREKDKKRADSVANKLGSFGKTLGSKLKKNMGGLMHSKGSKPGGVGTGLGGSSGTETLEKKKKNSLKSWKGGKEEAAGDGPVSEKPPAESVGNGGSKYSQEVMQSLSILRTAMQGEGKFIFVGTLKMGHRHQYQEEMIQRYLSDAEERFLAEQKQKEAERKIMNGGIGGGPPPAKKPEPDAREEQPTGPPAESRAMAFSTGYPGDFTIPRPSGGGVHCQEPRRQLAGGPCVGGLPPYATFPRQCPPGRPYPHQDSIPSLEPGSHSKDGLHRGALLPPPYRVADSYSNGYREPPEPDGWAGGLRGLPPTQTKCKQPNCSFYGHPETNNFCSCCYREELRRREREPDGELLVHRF
In short: as §1

PRPF8 = PRPF8 (UniProt Q6P2Q9)
In short: as §1

PSMD7 = molecular target: T3, PSMD7 (UniProt P51665)
T3 sequence (whole entry): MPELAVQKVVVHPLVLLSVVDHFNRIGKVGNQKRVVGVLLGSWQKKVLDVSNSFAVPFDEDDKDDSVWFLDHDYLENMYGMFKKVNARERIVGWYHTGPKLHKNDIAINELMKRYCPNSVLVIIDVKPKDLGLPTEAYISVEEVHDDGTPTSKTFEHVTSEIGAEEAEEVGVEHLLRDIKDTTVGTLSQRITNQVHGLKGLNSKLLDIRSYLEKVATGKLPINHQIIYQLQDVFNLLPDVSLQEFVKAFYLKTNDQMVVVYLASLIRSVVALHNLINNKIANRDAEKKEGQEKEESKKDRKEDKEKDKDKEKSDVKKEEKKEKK
In short: as §1

UCHL1 = UCHL1 (UniProt P09936)
Sequence of UCHL1 (P09936 whole entry, looked up): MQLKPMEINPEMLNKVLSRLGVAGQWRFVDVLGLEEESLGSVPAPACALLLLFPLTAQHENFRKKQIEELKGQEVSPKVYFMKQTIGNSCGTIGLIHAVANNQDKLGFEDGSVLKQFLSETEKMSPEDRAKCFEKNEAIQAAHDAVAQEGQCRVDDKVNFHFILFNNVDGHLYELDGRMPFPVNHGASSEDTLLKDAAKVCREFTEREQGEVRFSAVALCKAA
In short: as §1

UCHL3 = molecular target: T4, UCHL3 (UniProt P15374)
T4 sequence (whole entry): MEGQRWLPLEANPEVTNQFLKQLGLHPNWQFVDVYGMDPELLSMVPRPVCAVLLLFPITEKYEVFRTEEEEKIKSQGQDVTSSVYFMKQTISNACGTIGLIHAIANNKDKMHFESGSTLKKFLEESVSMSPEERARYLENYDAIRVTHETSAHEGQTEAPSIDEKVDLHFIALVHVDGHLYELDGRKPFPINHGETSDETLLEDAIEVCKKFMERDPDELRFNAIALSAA
In short: as §1

UCHL5 = molecular target: T5, UCHL5 (UniProt Q9Y5K5)
T5 sequence (whole entry): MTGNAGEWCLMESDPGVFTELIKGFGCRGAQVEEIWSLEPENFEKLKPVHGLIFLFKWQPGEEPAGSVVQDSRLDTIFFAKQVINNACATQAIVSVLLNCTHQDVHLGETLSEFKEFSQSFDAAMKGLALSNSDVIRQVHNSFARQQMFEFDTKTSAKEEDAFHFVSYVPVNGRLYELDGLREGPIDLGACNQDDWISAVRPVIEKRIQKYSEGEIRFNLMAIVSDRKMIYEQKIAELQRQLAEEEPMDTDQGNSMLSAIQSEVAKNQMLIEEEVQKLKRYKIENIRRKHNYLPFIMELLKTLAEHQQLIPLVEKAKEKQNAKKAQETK
In short: as §1

USP10 = USP10 (UniProt Q14694)
Sequence of USP10 (Q14694 whole entry): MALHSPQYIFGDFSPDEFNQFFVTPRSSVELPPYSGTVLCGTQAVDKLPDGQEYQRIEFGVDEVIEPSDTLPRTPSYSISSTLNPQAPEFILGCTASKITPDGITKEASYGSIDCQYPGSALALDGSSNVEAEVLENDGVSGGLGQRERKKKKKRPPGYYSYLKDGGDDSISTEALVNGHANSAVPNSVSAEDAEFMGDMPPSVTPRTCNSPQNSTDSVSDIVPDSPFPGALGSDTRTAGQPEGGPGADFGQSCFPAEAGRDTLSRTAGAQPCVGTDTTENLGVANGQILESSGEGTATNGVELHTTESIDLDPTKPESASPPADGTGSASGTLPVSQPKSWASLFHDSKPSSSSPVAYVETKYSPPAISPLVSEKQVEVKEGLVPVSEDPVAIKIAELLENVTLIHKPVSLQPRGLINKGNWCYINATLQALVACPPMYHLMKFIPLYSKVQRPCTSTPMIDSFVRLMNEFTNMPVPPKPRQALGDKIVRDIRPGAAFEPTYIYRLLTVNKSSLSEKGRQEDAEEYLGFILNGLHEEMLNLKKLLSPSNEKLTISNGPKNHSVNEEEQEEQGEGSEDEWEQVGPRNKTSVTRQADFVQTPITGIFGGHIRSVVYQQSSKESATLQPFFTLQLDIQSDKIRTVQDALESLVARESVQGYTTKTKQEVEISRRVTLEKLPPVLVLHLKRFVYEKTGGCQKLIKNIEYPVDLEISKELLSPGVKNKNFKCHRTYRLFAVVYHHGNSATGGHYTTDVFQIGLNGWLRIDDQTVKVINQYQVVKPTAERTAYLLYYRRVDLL
In short: as §1

USP15 = molecular target: T6, USP15 (UniProt Q9Y4E8)
T6 sequence (whole entry): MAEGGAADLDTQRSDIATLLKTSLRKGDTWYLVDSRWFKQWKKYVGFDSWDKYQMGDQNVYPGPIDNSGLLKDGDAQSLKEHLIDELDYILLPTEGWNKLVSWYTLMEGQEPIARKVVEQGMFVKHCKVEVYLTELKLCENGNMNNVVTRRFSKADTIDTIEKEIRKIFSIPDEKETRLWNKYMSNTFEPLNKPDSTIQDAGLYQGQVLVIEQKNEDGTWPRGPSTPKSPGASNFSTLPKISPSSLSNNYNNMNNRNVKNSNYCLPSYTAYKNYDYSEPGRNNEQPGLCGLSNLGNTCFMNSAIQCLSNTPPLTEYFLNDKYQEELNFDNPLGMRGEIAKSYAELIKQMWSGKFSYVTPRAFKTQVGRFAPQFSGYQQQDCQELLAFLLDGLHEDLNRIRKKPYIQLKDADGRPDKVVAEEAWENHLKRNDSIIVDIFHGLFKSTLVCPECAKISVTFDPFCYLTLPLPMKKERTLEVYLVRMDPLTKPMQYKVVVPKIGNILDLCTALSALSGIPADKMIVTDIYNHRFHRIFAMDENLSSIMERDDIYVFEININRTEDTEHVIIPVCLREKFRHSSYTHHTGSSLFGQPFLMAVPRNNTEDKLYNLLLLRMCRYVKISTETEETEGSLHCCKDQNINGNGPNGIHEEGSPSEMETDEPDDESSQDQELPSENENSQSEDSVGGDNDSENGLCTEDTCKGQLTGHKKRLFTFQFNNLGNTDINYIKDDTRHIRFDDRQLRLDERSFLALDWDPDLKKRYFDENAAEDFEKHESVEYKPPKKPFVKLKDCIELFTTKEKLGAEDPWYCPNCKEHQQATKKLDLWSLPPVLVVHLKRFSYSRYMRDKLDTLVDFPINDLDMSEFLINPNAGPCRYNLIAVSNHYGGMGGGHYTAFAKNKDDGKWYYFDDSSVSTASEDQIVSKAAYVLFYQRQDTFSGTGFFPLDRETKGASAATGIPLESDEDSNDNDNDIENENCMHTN
In short: as §1

USP16 = USP16 (UniProt Q9Y5T5)
Sequence of USP16 (Q9Y5T5 whole entry, looked up): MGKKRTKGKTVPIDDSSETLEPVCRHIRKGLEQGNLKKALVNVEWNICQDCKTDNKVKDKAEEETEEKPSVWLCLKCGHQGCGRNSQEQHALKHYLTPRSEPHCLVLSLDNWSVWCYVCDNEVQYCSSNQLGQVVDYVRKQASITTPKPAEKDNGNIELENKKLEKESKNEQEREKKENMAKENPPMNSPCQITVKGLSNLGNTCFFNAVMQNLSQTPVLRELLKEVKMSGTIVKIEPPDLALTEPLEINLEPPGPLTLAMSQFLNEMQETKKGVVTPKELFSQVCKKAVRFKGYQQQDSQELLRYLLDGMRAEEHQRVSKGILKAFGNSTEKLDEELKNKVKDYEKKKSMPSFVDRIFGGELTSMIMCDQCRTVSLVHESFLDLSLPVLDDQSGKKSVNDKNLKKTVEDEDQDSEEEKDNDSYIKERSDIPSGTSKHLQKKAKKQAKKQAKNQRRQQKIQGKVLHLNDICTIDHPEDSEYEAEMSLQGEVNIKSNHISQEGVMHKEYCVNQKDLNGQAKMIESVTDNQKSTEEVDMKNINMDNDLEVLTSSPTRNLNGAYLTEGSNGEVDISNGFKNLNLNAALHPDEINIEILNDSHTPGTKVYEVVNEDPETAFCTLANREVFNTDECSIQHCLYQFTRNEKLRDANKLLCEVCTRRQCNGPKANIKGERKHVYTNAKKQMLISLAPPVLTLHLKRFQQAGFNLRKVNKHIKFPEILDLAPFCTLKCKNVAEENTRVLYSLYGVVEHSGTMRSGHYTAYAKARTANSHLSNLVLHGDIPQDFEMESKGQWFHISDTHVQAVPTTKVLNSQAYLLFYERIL
In short: as §1

Measured: log2 ratio of Biotin-Ahx-Ub-VS probe labelling

COc1ccc(C2CCCN2C(=O)CCl)c(OC)c1 (stereo not given)
inactive: OTUD6B -0.302 | OTUD7B -0.122 | PRPF8 0.164 | PSMD7 -0.138 | UCHL5 -0.34 | USP10 -0.166 | USP15 -0.424 | USP16 -0.285
active: UCHL1 -1.67 | UCHL3 -1.75
